Source: PubChem BioAssay (NCI)
This is part of a sample that, as a whole, favours compounds with a hit. Of some 83,000 tested, about 20% had one in any assay.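 Single-concentration screen, 48 h exposure, 96-well plates. Endpoint: percent growth. Below 10 = active.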 Unmarked numbers belong to inactive results. Activity calls are given as the source filed them.

Columns and labels:
Assay in all cases: NCI-60 one-dose screen, 48 h (100 = growth as untreated, 0 = no growth, -100 = all killed)
[1] = system: HCT-15 colon; settings: 10 µM unless noted
[2] = system: SNB-75 CNS; settings: 10 µM
[3] = system: SNB-19 CNS; settings: 10 µM unless noted
[4] = system: U251 CNS; settings: 10 µM unless noted
[5] = system: PC-3 prostate; settings: 10 µM unless noted
[6] = system: SK-MEL-5 melanoma; settings: 10 µM unless noted
[7] = system: UACC-62 melanoma; settings: 10 µM unless noted
[8] = system: LOX IMVI melanoma; settings: 10 µM unless noted
[9] = system: SK-MEL-28 melanoma; settings: 10 µM unless noted
[10] = system: SK-MEL-2 melanoma; settings: 10 µM unless noted
[11] = system: EKVX NSCLC; settings: 10 µM unless noted
[12] = system: SN12C renal; settings: 10 µM unless noted
[13] = system: UO-31 renal; settings: 10 µM unless noted
[14] = system: TK-10 renal; settings: 10 µM unless noted
[15] = system: ACHN renal; settings: 10 µM unless noted
[16] = system: A498 renal; settings: 10 µM unless noted
[17] = system: CCRF-CEM leukemia; settings: 10 µM unless noted
[18] = system: MOLT-4 leukemia; settings: 10 µM unless noted
[19] = system: CAKI-1 renal; settings: 10 µM unless noted
[20] = system: HT29 colon; settings: 10 µM unless noted

Compound	growth [1]	growth [2]	growth [3]	growth [4]	growth [5]	growth [6]	growth [7]	growth [8]	growth [9] [%]	growth [10] [%]	growth [11] [%]	growth [12]	growth [13]	growth [14]	growth [15]	growth [16] [%]	growth [17]	growth [18]	growth [19]	growth [20]
NC(N)=Nc1nc2ccccc2o1	105%	111%	99.7%	101%	57.6%	93.8%	104%	95.5%	95.5	133	109	110%	99.9%	129%	96.6%	89.5	80.1%	95.4%		
COc1cc(C2C3=C(COC3=O)Nc3cc4c(cc32)OCO4)cc2c1OCO2 (stereo unspecified)	9.19% (active)	42.2%	31%	18.5%	24%	-60.6% (active)	41.3%	16%	65.3	41.6	44.6	23.4%	51%	55%		21.3	8.12% (active)	12.1%	44.1%	
O=C1Nc2ccc3c(c2/C1=C\c1cc2c(cc1Br)OCO2)OCO3	22.9%	-37.7% (active)	42%	13.4%	16.6%	-19.9% (active)	43.9%	-29.5% (active)	19.4	42.4	37.3	26.7%	-15.9% (active)	-31.2% (active)	11.4%	19.1		35.7%	-25.7% (active)	
COc1ccc(S(=O)(=O)n2ccc(-c3ccc4c(c3)CCC(C)(C)O4)n2)cc1OC	71.9%	84.6%	87.4%	79.5%	69.5%	28.2%	63.9%	76.7%	91	56.2		83.1%	68.5%	72.1%	78%	52.8	82.2%	63.8%	58.3%	
CCCOC(=O)n1cccc1	107%	75.4%	100%	107%	91.6%	109%	91.5%	89.8%	116	118	99.7	94.2%				106	99.2%	117%	108%	
COc1ccc(-c2c(-c3cc(OC)c4c(c3)OCO4)noc2N)cc1	14.2%	25.9%	34.4%	16.4%	25.6%	-54.4% (active)	32.7%	15.4%	58.8	53.4	44.6	22.9%				23.6	14.1%	4.69% (active)	38.7%	
COc1cc(C2C3=C(COC3=O)Nc3cc4c(cc32)CCC4)cc2c1OCO2 (stereo unspecified)	14.8%	46.3%	42.9%	27.5%	20.4%	-42.4% (active)	43.7%	13.9%	59.1	54.4	45.4	30.9%	53.5%	67.4%		25.6	10.3%	19.6%	37.2%	
CC1(C)C(=O)/C(=C\c2ccc(C(F)(F)F)cc2)C[C@]2(C)[C@H]3CC[C@@H]4[C@H]5[C@H](C(=O)/C=C/c6ccc(C(F)(F)F)cc6)CC[C@]5(CO)CC[C@@]4(C)[C@]3(C)CC[C@@H]12		83.7%	92.6%	92.8%	84%	94.1%	84.3%		110	105		91.8%	66.6%	126%	91.9%	93.7	90.5%	82.5%	56.2%	104%
CN1CCN(Cc2ccc(NC(=O)c3nc4ccc5[nH]ncc5c4c4c3CCC4)cc2C(F)(F)F)CC1		96.3%	-76.7% (active)	-93.7% (active)	-64.8% (active)	88.5%	-61.7% (active)	-86.8% (active)		104		-82.7% (active)	-96.3% (active)	-91.2% (active)	-99.6% (active)	84.6	-9.12% (active)	-38.7% (active)	-97.4% (active)	-66% (active)
